test system: PPARg:RXRa 30nM:10nM, anti-RXR (NR concentration 30 nM, RXRa partner concentration 10 nM); assay: PBM binding z-score (relative to random genomic background probes); higher = stronger binding; sequences stand for … in GC…GCGATTGACAGCGTAGAATGAAGG
Procedure, shortened: (§1)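 Probes were double-stranded and carried 34-nt variable regions with direct-repeat seeds, single-nucleotide variants, half-site ablations and random human genomic background sequences, printed on custom Agilent 4×180K protein-binding microarrays. Arrays were incubated 1 h with ligand-free nuclear receptor dimers in PBS pH 7.4, 2% milk, 0.02% Triton X-100, 1 mM DTT, 0.2 mg/mL BSA and 0.4 mg/ml salmon testes DNA. Antibodies against each partner (one per run) detected binding, and scanned fluorescence was regression-normalized. Binding z-scores use the random background probes as reference.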

Row | Sequence | PBM binding z-score
1 | TATACAGGGTCAAATGCCAGAGTACGAATGTCGA | 3.95
2 | GTACCAAGGTGAATAGGTCGTTCATGAGTAGGCG | 0.0443
3 | GCTTACGGGTCAAAGGTTCTAGCATGAATAGAAT | 7.78
4 | CTCAAAAGGTCGGTTGAGGTGAGTATACGGATAA | 0.383
5 | GGAACGAGGGCAAGTTGATAACAGAGTTTGATGG | 0.316
6 | CCTGCTAGGTCATGGTCAGCCAATCTACAGTATG | 0.768
7 | ACTCGGAGGACAAAGGTCGGAGCTACGCCAGTGA | 3.54
8 | CCTACTGGGCCAAAAAGGTCAGTGATGCCGATAA | 0.549
9 | TGAATGAGGTTAAAGATCAGGGTACGTGGCGTCG | 4.71
10 | GATGCAGGGTCAGCTAGAGGCCAGAGTATGGAAA | 0.448
11 | TCTCGGAGGACACGAAAGGTCAAAGCTCGACATC | 2.79
12 | ACTAGCAGGCCAAGTTTGTGTCACTCAAACAAAG | -0.538
13 | CCTCGGAGGGCAGAAGGTCAGAGCTGTCCGCTTT | -0.473
14 | GCGGCTAGGTCAGGTTGGTCAGCTAACGGGTACG | -0.687
15 | CTCGAAAGGTCGGTTGAGGTGAGTATGCGGATAA | 0.131
16 | TCTAGTTGGTCAAAGGGCACACACTCGAAATGCG | 7.7
17 | TCATATAGGTAAAAGTTGAAAGTCGGTGTGGTAA | 7.31
18 | CAAACTAGGTCAAGAGGTCAAAGTGCGCTTCCCG | 7.04
19 | TTACCAAGCTGAAAGGTCGTTGATGCACGCCTTG | 1.06
20 | CTCGAAAGGTCGGCTGAGGTGAGTATACGGATAA | 0.306

Row | Sequence | PBM binding z-score
21 | ATATGTAGGCTAAGGGTCATTCAGGTTGGTTCGC | 9.28
22 | TCGAGTAGGTTACCAATCGGGCATTCAGCTTTCT | 1.26
23 | ATATGTAGGTTAAGGGTCATTCACGTTGGTTCGC | 9.95
24 | ATCGAAAGGTCGAAGGTGAGTATACCCACCCGAA | 2.14
25 | ACTCGGCGGACAAAGGTCAGAGCTACGCCAGTGA | 3.53
26 | CGTCCAAGGTCATAGGAGGTCAGTGGAGACAGAT | 2.93
27 | GCTGCTAGGTCAGGTTGGTGAGCTAACGGGTACG | -0.603
28 | CAAACTCGGTCACCGGAAGGTCAAAGTCCGCATG | 1.23
29 | AGAATGAGGTTATACGTAGATCAGGGCAGAAAGT | 0.79
30 | TCTATTAGTTGAAGGGCAATCGACGAGTCCGTTT | 3.75
31 | GCTAGTTGGTCAGTAGAAGGTCACACACCGGTCG | 0.306
32 | CTAACTAGGTCAGAACAGGACAGTGAAGGATGAT | 2.43
33 | TTACCAAGGTGAAAGCTCGTTGATGCACGCCTTG | 0.448
34 | ATCGAAAGGTCGTAAGGTGAGTATACAGAAAGGC | 1.6
35 | TGAATGAGGTTAAAGATCAGCGAACGTGGCGTCG | 5.47
36 | GATACTGGGTCAAGGCCAGAGTACGCGTATTGAT | 2.7
37 | TCATGTAGGTAAACAGGTGAAAGTCCGTAAGTTA | 3.38
38 | CCTCGTTGGTCAAGGTCACACACGCTATAGGTAC | 0.974
39 | TCTTGTAGATCAATAGAGGTTACGAAAGTGCGCT | 2.79

test system: PPARg:RXRa 90nM:30nM, anti-RXR (NR concentration 90 nM, RXRa partner concentration 30 nM); assay: as above
Procedure, shortened: as §1

Row | Sequence | PBM binding z-score
40 | TATACAGGGTCAAATGCCAGAGTACGAATGTCGA | 5.73
41 | GTACCAAGGTGAATAGGTCGTTCATGAGTAGGCG | 0.958
42 | GCTTACGGGTCAAAGGTTCTAGCATGAATAGAAT | 8.24
43 | CTCAAAAGGTCGGTTGAGGTGAGTATACGGATAA | 0.881
44 | GGAACGAGGGCAAGTTGATAACAGAGTTTGATGG | 1.03
45 | CCTGCTAGGTCATGGTCAGCCAATCTACAGTATG | 1.98
46 | ACTCGGAGGACAAAGGTCGGAGCTACGCCAGTGA | 5.62
47 | CCTACTGGGCCAAAAAGGTCAGTGATGCCGATAA | 1.83
48 | TGAATGAGGTTAAAGATCAGGGTACGTGGCGTCG | 6.42
49 | GATGCAGGGTCAGCTAGAGGCCAGAGTATGGAAA | 1.74
50 | TCTCGGAGGACACGAAAGGTCAAAGCTCGACATC | 3.33
51 | ACTAGCAGGCCAAGTTTGTGTCACTCAAACAAAG | -0.746
52 | CCTCGGAGGGCAGAAGGTCAGAGCTGTCCGCTTT | 1.44
53 | GCGGCTAGGTCAGGTTGGTCAGCTAACGGGTACG | 0.275
54 | CTCGAAAGGTCGGTTGAGGTGAGTATGCGGATAA | 0.771
55 | TCTAGTTGGTCAAAGGGCACACACTCGAAATGCG | 8.57
56 | TCATATAGGTAAAAGTTGAAAGTCGGTGTGGTAA | 8.17
57 | CAAACTAGGTCAAGAGGTCAAAGTGCGCTTCCCG | 8.54
58 | TTACCAAGCTGAAAGGTCGTTGATGCACGCCTTG | 2.53
59 | CTCGAAAGGTCGGCTGAGGTGAGTATACGGATAA | 1.12

Row | Sequence | PBM binding z-score
60 | ATATGTAGGCTAAGGGTCATTCAGGTTGGTTCGC | 9.65
61 | TCGAGTAGGTTACCAATCGGGCATTCAGCTTTCT | 1.27
62 | ATATGTAGGTTAAGGGTCATTCACGTTGGTTCGC | 11.2
63 | ATCGAAAGGTCGAAGGTGAGTATACCCACCCGAA | 4.33
64 | ACTCGGCGGACAAAGGTCAGAGCTACGCCAGTGA | 5.74
65 | CGTCCAAGGTCATAGGAGGTCAGTGGAGACAGAT | 4.69
66 | GCTGCTAGGTCAGGTTGGTGAGCTAACGGGTACG | 0.225
67 | CAAACTCGGTCACCGGAAGGTCAAAGTCCGCATG | 3.26
68 | AGAATGAGGTTATACGTAGATCAGGGCAGAAAGT | 1.41
69 | TCTATTAGTTGAAGGGCAATCGACGAGTCCGTTT | 2.67
70 | GCTAGTTGGTCAGTAGAAGGTCACACACCGGTCG | 1.54
71 | CTAACTAGGTCAGAACAGGACAGTGAAGGATGAT | 4.19
72 | TTACCAAGGTGAAAGCTCGTTGATGCACGCCTTG | 0.792
73 | ATCGAAAGGTCGTAAGGTGAGTATACAGAAAGGC | 2.5
74 | TGAATGAGGTTAAAGATCAGCGAACGTGGCGTCG | 6.67
75 | GATACTGGGTCAAGGCCAGAGTACGCGTATTGAT | 4.74
76 | TCATGTAGGTAAACAGGTGAAAGTCCGTAAGTTA | 3.64
77 | CCTCGTTGGTCAAGGTCACACACGCTATAGGTAC | 2.24
78 | TCTTGTAGATCAATAGAGGTTACGAAAGTGCGCT | 2.24

Reference: the supplement of paper PMC6555819
